Compounds with a hit are over-represented: about 2.5% of the library has one in this group of screens.
Efflux pump inh – inhibitors of Candida antifungal efflux pumps expressed in yeast. 0.44% of 330,000 active. S. cerevisiae Candida pump triplex, Nile Red efflux. inhibition, % at 10 µM;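 active = plate passing quality check with inhibition over a set limit, or well fluorescence over plate mean plus 4 SD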;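 also: Nile Red retained in pooled yeast measured as flow cytometry median fluorescence; higher means more Nile Red kept so more efflux inhibition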
Mot1-301 SUMO – inhibitors of SUMOylation pathway: yeast Mot1-301 growth rescue; S. cerevisiae Mot1-301 growth rescue, ATP luminescence, 38.5C; percent above DMSO median, 100 means doubled; growth rescue, % at 18.8 µM; 1% of 320,000 active;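 active = every valid replicate shows activation above 250% relative to neutral control wells; inactive = the rest, any valid replicate at or below 250%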
AI-2 QS mod – modulators of Vibrio harveyi AI-2 quorum sensing system; Vibrio harveyi JMH597 AI-2 luminescence/OD600 ratio, 9 h; active compounds read low; strain lacks LuxN and CqsS sensors; 0 = neutral-control median; activity change, % at 7.5 µM; 0.4% of 300,000 active; AID 2094; in the data active = activity change below about -75%, passing the limit was not always enough;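 also: luminescence divided by OD600 gain over 9 h not by final OD600 alone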
V-ATPase pH – alters yeast V-ATPase proton transport. S. cerevisiae, pHLuorin cytosolic pH fluorescence. response, % at 10 µM. 0.37% of 350,000 active. AID 504577; in the data active = response mostly above about 7.3%, no sharp cut-off; inactive = mostly below about 5.4%; also: actives read high
ATG4B inh – inhibitors of human ATG4B cysteine protease. ATG4B cleavage of LC3-PLA2, NBD-HPC fluorescence, 1 h. inhibition, % at 8.33 µM. 0.51% of 340,000 active. AID 504462; in the data active = inhibition above about 40%
Target sequence (Q9Y4P1 whole entry, looked up): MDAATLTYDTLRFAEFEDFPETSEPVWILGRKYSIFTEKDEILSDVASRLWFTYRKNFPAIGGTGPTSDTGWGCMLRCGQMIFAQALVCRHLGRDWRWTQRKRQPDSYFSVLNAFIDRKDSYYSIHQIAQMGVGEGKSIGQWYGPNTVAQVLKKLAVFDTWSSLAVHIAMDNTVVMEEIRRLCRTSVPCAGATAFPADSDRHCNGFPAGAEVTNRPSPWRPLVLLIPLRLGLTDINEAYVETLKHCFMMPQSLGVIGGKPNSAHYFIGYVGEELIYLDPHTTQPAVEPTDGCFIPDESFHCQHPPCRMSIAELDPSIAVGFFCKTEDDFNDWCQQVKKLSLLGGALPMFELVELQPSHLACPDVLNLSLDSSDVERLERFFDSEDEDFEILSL
ATG4B confirm – ATG4B (human) inhibition, single-dose confirmed. shares compounds with ATG4B inh. ATG4B protease fluorescent substrate cleavage assay. inhibition, % at 8.33 µM. 92% of 320 active. AID 504757; in the data active = inhibition above about 39%
PLA2 counter – inhibits human PLA2, flagging false ATG4B inhibitors | 66% of 1,600 active | AID 588402 | inhibition, % at 8.33 µM | shares compounds with ATG4B inh | purified PLA2, NBD-C6-HPC fluorescence, 45 min; in the data active = inhibition above about 50%
Target sequence (P04054 whole entry, looked up): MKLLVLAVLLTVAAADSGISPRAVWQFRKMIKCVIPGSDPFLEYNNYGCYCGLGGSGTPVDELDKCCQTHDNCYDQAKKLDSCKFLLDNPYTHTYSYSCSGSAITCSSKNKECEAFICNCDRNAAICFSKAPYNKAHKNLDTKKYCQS
Hits are given with their value; – = inactive; · = no result given.

SMILES | Efflux pump inh | Mot1-301 SUMO | AI-2 QS mod | V-ATPase pH | ATG4B inh | PLA2 counter | others
CN1CCc2nc3sc(C(=O)C45CC6CC(CC(C6)C4)C5)c(N)c3cc2C1 | – | – | · | – | 45 | –
CC/C=C\C/C=C\C/C=C\CCCCCCCC(=O)O | – | – | · | – | 46 | – | ATG4B confirm=63
O=C(NC1CCc2ccccc21)C1CCN(S(=O)(=O)c2ccc(Cl)cc2)CC1 (configuration not stated) | – | – | – | – | 46 | –
Cc1nn(Cc2ccccc2Cl)c2sc(C(=O)NC(C)(C)C)cc12 | – | – | – | – | – | ·
Cc1ccc(-c2c(C#N)c(N)n3c(nc4ccccc43)c2C#N)cc1 | – | – | – | – | – | ·
Fc1cc(F)c2nc(N3CCCC3)sc2c1 | – | – | – | – | – | ·
CCC/C=C/c1ccc(CN2C(C(C)C)C(=O)N(Cc3cn(Cc4ccco4)nn3)CCS2(=O)=O)cc1 (configuration not stated) | · | · | · | – | · | ·
COc1c(C)cc(Br)cc1C(=O)Nc1ccc(C)cc1[N+](=O)[O-] | – | – | – | – | 42 | –
O=C(CC12CC3CC(CC(Br)(C3)C1)C2)NC1CCCC1 | – | – | – | – | – | ·
CCCCN1C(=O)/C(=C/C=C2\SCCN2C)SC1=S | · | · | – | – | 72.5 | 80.0
COc1ccc(/C=N/NC2=NS(=O)(=O)c3ccccc32)cc1 | – | – | – | – | – | ·
N#Cc1ccccc1OCC(=O)OCC(=O)N1CCN(C(=O)c2ccco2)CC1 | – | – | – | – | – | ·
Cc1nn(Cc2c(F)c(F)c(F)c(F)c2F)c(C)c1NC(=O)c1ccc(COc2ccccc2Cl)o1 | – | – | – | – | 68 | 79
CCOC(=O)CSc1nc(C(C)C)nc2sc(C)c(C)c12 | – | – | – | – | 61.8 | 59.2
NC(=O)COc1ccc(Nc2nnc(-c3ccc(O)cc3)c3ccccc23)cc1 | – | – | – | – | 57 | 69
O=C(O)c1cc(S(=O)(=O)N2CCCCCC2)ccc1Cl | – | – | – | – | – | ·
Cc1ccccc1NC(=O)/C(=C/c1ccccc1)c1ccccc1 | – | – | – | – | 43.0 | – | ATG4B confirm=64.7
Cc1nn2c(COc3ccc(NC(=O)c4ccccc4Cl)cc3)nnc2c2ccccc12 | – | – | – | – | 43 | –
Cc1ccsc1C(=O)NNC(=O)c1cccc(S(=O)(=O)N2CCCC2)c1 | – | – | · | – | – | ·
Cc1ccc2[nH]c(=O)c(CN(Cc3cccs3)Cc3nnnn3Cc3ccccc3)cc2c1 | – | – | – | – | 52 | 65
CNS(=O)(=O)c1cc(-c2nnc(Nc3ccc(CC(N)=O)cc3)c3ccccc23)ccc1C | – | – | – | – | 91 | 91
CC(=O)c1ccc(S(=O)(=O)Nc2cccc(-c3ccc4nncn4n3)c2)cc1 | – | – | – | – | – | ·
c1ccc(C2=Nc3c(ccc4ccccc34)C(c3ccncc3)=NN2)cc1 | – | – | – | – | 47 | 71
CN(C)CCNc1nc2sc3c(c2c(=O)n1CCc1ccccc1)CCCCC3 | – | – | · | – | – | ·
O=C(Nc1ccccc1N1CCN(c2ccccc2)CC1)c1ccccc1 | – | – | – | – | 44.2 | – | ATG4B confirm=62.4
SMILES | Efflux pump inh | Mot1-301 SUMO | AI-2 QS mod | V-ATPase pH | ATG4B inh | PLA2 counter | others
Cc1ccccc1CSCC(=O)NCCSc1ccccn1 | – | – | – | – | – | ·
Cc1ccc(-c2nnc(Nc3ccc(CC(N)=O)cc3)c3ccccc23)cc1S(N)(=O)=O | 1.7 | – | – | – | 88 | 89
CC(C)Cc1ccc(CN2CCCC(NC(=O)c3ccnn3C)C2)cc1 (configuration not stated) | – | – | – | – | 42.3 | –
Nc1nnc(SCC(=O)c2ccc3c(c2)NC(=O)CO3)s1 | – | – | – | – | – | ·
CC(C)c1ccc2c(c1)C(c1ccc(N3CCOCC3)cc1)=NNC(c1cccs1)=N2 | – | – | – | – | 70 | 72
N#CC1=C(S)N(c2ccccc2)C(c2ccc(-c3ccccc3Cl)o2)NC1=O (configuration not stated) | – | – | – | – | 66 | 74
CC(CO)Nc1nc(SCc2ccccc2)nc2sc3c(c12)CCC3 (configuration not stated) | – | – | – | – | 83 | 91
CC1(C)Cc2ccccc2-c2nnc(SCC(=O)Nc3nc4ccccc4s3)n21 | – | – | – | – | 42 | 51
COc1cccc2cc(C(=O)NCc3ccco3)c(=O)oc12 | – | – | – | – | – | ·
Cc1cc(NCc2ccc(F)cc2Cl)n2nnnc2n1 | – | – | – | – | 48 | – | ATG4B confirm=70
CCOc1ccc(CC(=O)Nc2ccc(S(=O)(=O)N3CCCC3)cc2)cc1 | – | – | – | – | – | ·
Cc1cc(N2CCN(c3cccc(C(F)(F)F)c3)CC2)n2nc(C)nc2n1 | – | – | – | – | – | ·
CCCNc1ncc2c(=O)[nH][nH]c(=O)c2n1 | · | · | · | – | – | ·
COc1ccccc1OCC(=O)Nc1c2c(nn1-c1ccccc1)CS(=O)(=O)C2 | – | – | – | – | – | ·
C[C@H](NC(=O)[C@H](Cc1ccccc1)n1c(=O)[nH]c2ccccc2c1=O)C(=O)N1CCC[C@H]1C(=O)O | – | – | – | – | – | ·
Cc1cccc(C)c1-n1cccc1/C=C1\SC(=S)N(c2cccc(C(=O)O)c2)C1=O | – | – | – | – | 91 | 85
COc1cc2c(cc1OC)-c1cc(Nc3ccc(N(C)C)cc3)nc(=O)n1CC2 | – | – | – | – | – | ·
COc1ccc(C)cc1N1C(=N)/C(=C2/Nc3ccccc3S2)C(c2ccccc2)C1=O (configuration not stated) | – | – | · | – | 50.5 | –
Cc1ccc(C(=O)Oc2cccc(NC(=O)c3ccccc3)c2)cc1C | – | – | – | – | 48.8 | 59.0
CN(C)c1ccnc(Oc2ccc(C(C)(C)C)cc2)c1C#N | – | 356 | – | – | 75 | 80
CCOC(=O)C1CCCN(C(=O)c2ccc3c(=O)n(Cc4ccccc4OC)c(=S)[nH]c3c2)C1 (configuration not stated) | – | – | – | – | 51 | – | ATG4B confirm=74
